Assay [1] concerns the target ATP-dependent 6-phosphofructokinase (Trypanosoma brucei brucei) (UniProt O15648). Kind of assay: qHTS Validation Assay to Find Inhibitors of T. brucei phosphofructokinase (AID 485368). An outline of the steps: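 Enzyme reaction in triethanolamine buffer pH 8.0 with 5 mM MgCl2, 0.01% Tween20 and 0.1% BSA; PFK 1.25 nM, F6P 0.5 mM, ATP 0.1 mM, 45 min RT. ADP quantified by ADP-Glo.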
A general note: qHTS replaces the single test concentration by a dilution series.

In assay [2] the target is Thioredoxin reductase 1, cytoplasmic (Rattus norvegicus) (UniProt O89049). Kind of assay: qHTS Assay for Substrates of Mammalian Selenoprotein Thioredoxin Reductase 1 (TrxR1) (AID 488772).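 Note: NADPH fluorescence in the first read after selenite addition and not the 8 min delta; series mostly up to about 57 µM; a drop in NADPH fluorescence below the no-compound background marks a TrxR1 substrate.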 In short, it runs like this:
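Quantitative HTS in Tris-HCl buffer at pH 7.5 with EDTA and Tween-20, using rat TrxR1, 400 uM NADPH and 400 uM selenite (final). A fall in initial NADPH fluorescence relative to background marked substrate behaviour.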

The target is the same in assay [3]. Kind of assay: qHTS Assay for Inhibitors of Mammalian Selenoprotein Thioredoxin Reductase 1 (TrxR1) (AID 488773).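 Note: drop in NADPH fluorescence over an 8 min run after selenite addition; series mostly up to about 57 µM; nearly all actives have a fitted effect of over 40% in size.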 Particulars: Potency: inhibition. An outline of the steps: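 Steps: enzyme (90 nM) plus NADPH (400 uM final), 5 min at ~22 deg C; compound added, 15 min; selenite (400 uM final) added; fluorescence followed for 8 min. Concentration-response curves derived from the normalized delta values.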

Assay [4] deals with Flap endonuclease 1 (Homo sapiens) (UniProt P39748). Nature of the assay: qHTS Validation Assay for the Inhibitors of Human Flap endonuclease 1 (FEN1) (AID 488816). Note: potency is the fitted concentration of half-maximal effect. In short, it runs like this:
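Readings taken at 0 and 15 min after starting the reaction with 50 nM (final) substrate supplied the signal. Compounds had first sat with 10 nM FEN1 reagent for 15 min at room temperature. Values come from Hill-equation concentration-response fits.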

Assay [5] concerns the target M-phase phosphoprotein 8 (Homo sapiens) (UniProt Q99549). Nature of the assay: qHTS Validation Assay for Inhibitors for MPP8 Chromodomain Interactions with Methylated Histone Tails (AID 488949). Note: nearly all actives have a fitted effect of over 55% in size. Note: potency is the fitted concentration of half-maximal effect. In short, it runs like this: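 MPP8 (50 nM) was pre-bound to 50 nM biotinylated H3(1-18)K9me3 peptide in PBS pH 7.4 with 0.01% Tween-20. Compounds were then added for 30 min at room temperature, and complex disruption was read by AlphaScreen with streptavidin donor and nickel-chelate acceptor beads.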

In assay [6] the target is Methanococcus maripaludis chaperonin (MmCpn) (UniProt Q6LX38). Kind of assay: High-Throughput Screening for Modulators of Cytosolic Chaperonin Activity: MmCpn Primary Screen (AID 488978).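 Note: 50 nM MmCpn enzyme hydrolysing 30 µM ATP at 37 °C.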 In short, it runs like this:
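MmCpn at 50 nM final was preincubated 5 min at RT with compound. ATP was then added at 30 uM final for 10 min at 37 C. ADP formed was detected by Transcreener HTRF (665/590 nm).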

In assay [7] the target is Transient receptor potential cation channel subfamily V member 1 (Homo sapiens) (UniProt Q8NER1). Nature of the assay: HTS Assay for Compounds that Act as Enhancers of the Vanilloid Receptor 1 (AID 488979). In short, it runs like this: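 Calcium influx kinetics via Fluo-8 (480/520 nm) in TRPV1-expressing cells, 2000/well cultured overnight at 35.5C. Compound-alone read 3 min (agonist phase), followed by EC20 capsaicin challenge for 2 min (enhancer phase).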

Assay [8] can be described thus: Quantitative high throughput screen for delayed death inhibitors of the malarial parasite plastid, 96 hour incubation (AID 488745). Note: nearly all actives have a fitted effect of over 70% in size. Note: potency is the fitted concentration of half-maximal effect. An outline of the steps:
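P. falciparum carrying an integrated firefly luciferase reporter, grown in erythrocytes (2% hematocrit, 0.1% parasitemia final) in RPMI 1640/0.5% Albumax, was exposed to compound for 96 h (two generations) at 37 C, 5% CO2. Luminescence decrease indicated growth inhibition.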

Assay [9] in a line: Quantitative high throughput screen for delayed death inhibitors of the malarial parasite plastid, 48 hour incubation (AID 488752). Note: nearly all actives have a fitted effect of over 65% in size. Note: potency is the fitted concentration of half-maximal effect. An outline of the steps: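 Erythrocytes infected with P. falciparum carrying an integrated firefly luciferase reporter (2% hematocrit, 0.1% parasitemia final) were exposed to compounds in RPMI 1640/0.5% Albumax for 48 h at 37 C, 5% CO2. Growth inhibition was scored as reduced luminescence.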

For assay [10], the target named is Chromobox protein homolog 1 (Homo sapiens) (UniProt P83916). Nature of the assay: qHTS Validation Assay for Inhibitors of HP1-beta Chromodomain Interactions with Methylated Histone Tails (AID 488953). Note: nearly all actives have a fitted effect of over 50% in size. Note: potency is the fitted concentration of half-maximal effect. In short, it runs like this:
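HP1-beta (50 nM) was preincubated 30 min at room temperature with biotinylated H3(1-18)K9me3 peptide (50 nM) in PBS pH 7.4, 0.01% Tween-20, then with compounds 30 min. AlphaScreen signal was read after streptavidin donor/nickel chelate acceptor beads (10 ug/mL final).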

From PubChem BioAssay (NCATS) come the findings set out here.

Structures are written as SMILES. Where “and” joins values, the source holds several entries; their conditions need not be identical. Equal values may be shown once. Inconclusive results are not listed. Some structures have more than one record in an assay (separate samples or runs), and their calls can disagree. Calls of active or inactive are those of the source. Calls come from the whole dose curve; as a rule, active = well fitted curve in the direction sought with a large enough effect; inconclusive = small, poorly fitted or top-dose-only effect, or another doubt; inactive = no such curve, though single readings can be large; an effect the other way counts as inactive or inconclusive.

Chain of M-phase phosphoprotein 8 (Homo sapiens) (Q99549 whole entry, looked up): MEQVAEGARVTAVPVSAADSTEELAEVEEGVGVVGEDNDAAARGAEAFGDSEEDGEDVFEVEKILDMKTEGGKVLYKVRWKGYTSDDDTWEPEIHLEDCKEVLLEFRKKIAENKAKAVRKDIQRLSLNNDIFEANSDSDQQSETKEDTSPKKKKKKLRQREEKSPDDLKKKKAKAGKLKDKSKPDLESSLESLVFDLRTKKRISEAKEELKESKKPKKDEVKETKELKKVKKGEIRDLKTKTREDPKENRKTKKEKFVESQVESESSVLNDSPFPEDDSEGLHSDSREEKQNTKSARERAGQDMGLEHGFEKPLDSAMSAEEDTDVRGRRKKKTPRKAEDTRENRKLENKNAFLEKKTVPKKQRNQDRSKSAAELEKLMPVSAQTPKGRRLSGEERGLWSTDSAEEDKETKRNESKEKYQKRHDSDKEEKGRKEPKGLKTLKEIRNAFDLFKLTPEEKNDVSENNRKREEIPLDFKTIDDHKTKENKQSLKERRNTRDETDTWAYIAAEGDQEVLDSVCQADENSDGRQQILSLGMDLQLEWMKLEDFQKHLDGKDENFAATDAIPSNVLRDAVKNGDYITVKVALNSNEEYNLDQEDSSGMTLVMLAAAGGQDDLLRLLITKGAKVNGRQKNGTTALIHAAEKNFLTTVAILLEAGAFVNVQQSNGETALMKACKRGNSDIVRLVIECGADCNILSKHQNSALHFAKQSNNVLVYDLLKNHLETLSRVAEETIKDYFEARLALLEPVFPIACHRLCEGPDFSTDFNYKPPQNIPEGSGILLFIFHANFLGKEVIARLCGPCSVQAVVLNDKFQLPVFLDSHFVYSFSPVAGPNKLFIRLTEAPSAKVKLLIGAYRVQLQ
Chain of Flap endonuclease 1 (Homo sapiens) (P39748 whole entry, looked up): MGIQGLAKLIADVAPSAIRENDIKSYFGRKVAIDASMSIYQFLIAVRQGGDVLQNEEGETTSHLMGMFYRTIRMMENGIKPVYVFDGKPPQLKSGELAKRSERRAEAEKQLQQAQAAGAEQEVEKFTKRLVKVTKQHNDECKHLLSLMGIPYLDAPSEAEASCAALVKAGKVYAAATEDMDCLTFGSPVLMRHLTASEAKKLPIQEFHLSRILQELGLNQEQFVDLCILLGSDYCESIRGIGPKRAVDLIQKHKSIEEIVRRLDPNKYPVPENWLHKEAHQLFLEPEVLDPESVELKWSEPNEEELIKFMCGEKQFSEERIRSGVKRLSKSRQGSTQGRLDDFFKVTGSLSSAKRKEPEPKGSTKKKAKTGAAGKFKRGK
Chain of Methanococcus maripaludis chaperonin (MmCpn) (Q6LX38 1-543): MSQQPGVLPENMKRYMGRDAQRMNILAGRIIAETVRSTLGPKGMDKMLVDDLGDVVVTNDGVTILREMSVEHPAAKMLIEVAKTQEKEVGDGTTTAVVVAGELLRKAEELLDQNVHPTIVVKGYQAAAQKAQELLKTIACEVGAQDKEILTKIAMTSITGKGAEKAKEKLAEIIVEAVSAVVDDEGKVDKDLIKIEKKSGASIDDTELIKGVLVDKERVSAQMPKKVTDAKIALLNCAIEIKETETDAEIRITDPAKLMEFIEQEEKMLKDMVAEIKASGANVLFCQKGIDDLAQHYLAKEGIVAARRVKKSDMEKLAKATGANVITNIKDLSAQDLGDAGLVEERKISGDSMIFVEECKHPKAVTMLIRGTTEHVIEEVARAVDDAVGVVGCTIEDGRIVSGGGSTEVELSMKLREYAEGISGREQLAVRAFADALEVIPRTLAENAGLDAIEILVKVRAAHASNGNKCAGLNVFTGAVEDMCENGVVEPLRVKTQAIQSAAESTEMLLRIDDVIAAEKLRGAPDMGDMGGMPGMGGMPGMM
Chain of Transient receptor potential cation channel subfamily V member 1 (Homo sapiens) (Q8NER1 whole entry, looked up): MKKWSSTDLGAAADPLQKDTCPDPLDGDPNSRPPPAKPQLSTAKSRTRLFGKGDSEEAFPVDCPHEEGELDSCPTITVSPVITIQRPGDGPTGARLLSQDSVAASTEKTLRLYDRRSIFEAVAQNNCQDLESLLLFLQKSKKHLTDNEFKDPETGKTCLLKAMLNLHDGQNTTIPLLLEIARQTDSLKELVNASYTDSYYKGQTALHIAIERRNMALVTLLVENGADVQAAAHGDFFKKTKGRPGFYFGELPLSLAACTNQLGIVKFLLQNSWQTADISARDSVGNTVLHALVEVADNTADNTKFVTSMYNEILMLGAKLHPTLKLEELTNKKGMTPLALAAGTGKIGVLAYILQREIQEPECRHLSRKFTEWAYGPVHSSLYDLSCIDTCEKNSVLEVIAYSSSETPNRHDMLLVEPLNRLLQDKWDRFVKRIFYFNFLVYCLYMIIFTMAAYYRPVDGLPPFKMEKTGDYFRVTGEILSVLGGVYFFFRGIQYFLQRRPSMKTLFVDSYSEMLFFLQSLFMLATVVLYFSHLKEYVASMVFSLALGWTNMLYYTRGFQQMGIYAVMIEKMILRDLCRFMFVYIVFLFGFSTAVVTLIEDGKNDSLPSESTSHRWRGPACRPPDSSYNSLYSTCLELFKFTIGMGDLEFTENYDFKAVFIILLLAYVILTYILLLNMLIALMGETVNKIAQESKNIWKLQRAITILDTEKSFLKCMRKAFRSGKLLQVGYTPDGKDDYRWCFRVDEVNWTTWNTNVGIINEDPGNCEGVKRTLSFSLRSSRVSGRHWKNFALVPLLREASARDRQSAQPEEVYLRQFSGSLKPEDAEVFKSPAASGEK
Chain of Chromobox protein homolog 1 (Homo sapiens) (P83916 whole entry, looked up): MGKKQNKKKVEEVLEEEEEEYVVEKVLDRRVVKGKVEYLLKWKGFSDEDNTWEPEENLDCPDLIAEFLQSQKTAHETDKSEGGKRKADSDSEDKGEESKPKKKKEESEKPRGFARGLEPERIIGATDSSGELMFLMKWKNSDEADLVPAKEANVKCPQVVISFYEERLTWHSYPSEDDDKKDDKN
Chain of Thioredoxin reductase 1, cytoplasmic (Rattus norvegicus) (O89049 whole entry, looked up): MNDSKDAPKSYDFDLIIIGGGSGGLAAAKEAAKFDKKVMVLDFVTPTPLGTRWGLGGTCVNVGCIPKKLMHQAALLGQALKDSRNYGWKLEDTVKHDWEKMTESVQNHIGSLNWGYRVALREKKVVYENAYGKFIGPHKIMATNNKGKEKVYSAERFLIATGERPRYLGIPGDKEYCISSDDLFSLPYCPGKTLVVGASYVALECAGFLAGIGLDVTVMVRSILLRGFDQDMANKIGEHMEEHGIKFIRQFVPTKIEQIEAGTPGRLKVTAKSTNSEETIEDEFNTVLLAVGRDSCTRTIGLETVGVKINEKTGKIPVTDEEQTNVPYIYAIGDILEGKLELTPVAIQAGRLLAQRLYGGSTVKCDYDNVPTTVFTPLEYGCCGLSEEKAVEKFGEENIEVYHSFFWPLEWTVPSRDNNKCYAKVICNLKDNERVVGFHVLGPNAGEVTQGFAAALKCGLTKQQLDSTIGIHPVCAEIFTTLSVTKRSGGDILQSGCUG
Chain of ATP-dependent 6-phosphofructokinase (Trypanosoma brucei brucei) (O15648 whole entry, looked up): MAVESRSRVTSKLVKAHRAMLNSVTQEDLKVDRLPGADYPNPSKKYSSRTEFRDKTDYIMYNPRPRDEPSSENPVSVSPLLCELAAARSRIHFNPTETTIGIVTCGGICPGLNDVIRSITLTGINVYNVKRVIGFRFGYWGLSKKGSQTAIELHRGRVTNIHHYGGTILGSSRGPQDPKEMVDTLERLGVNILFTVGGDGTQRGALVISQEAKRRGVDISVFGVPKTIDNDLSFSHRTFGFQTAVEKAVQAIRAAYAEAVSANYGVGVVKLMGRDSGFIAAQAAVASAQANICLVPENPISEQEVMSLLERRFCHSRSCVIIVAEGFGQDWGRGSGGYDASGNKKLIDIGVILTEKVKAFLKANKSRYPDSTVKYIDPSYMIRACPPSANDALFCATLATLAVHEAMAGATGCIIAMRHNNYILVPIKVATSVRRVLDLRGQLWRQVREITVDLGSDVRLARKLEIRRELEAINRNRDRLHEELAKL

Regarding `COc1ccc(NC(=O)/C=C/c2ccc(Cl)cc2)cc1`, the Potency entry in assay [1], in assay [2], in [3], in assay [4] and in assay [5] was “inactive” each time. For the same molecule, the call in [6] and in [7] was inactive.
Consider `CN(C)CCC(c1ccc(Cl)cc1)c1ccccn1` (centres undefined), for which the Potency entry in assay [8], in assay [9], in assay [2], in [3], in assay [4] and in assay [10] was “inactive” each time. Moreover, the outcome in assay [6] and in [7] was inactive.
Turning to `C[N+](C)(CCCCCC[N+](C)(C)CCCN1C(=O)c2cccc3cccc(c23)C1=O)CCCN1C(=O)c2cccc3cccc(c23)C1=O`, the figures for the Potency in assay [8], in [9] and in assay [4] were 0.928 µM (active), 0.294 µM (active) and 2.99 µM (active), respectively. For the same molecule, the Potency result in [2], in assay [3], in assay [5] and in [10] was “inactive” throughout. Moreover, the call in assay [6] and in [7] was inactive.
As to `COc1ccccc1CNCCCCCCNCCCCCCCCNCCCCCCNCc1ccccc1OC`, the Potency was 1.04 µM (active) in assay [8] and 2.94 µM (active) in assay [9]. Also, the Potency entry in [2], in assay [3], in assay [4] and in [10] was “inactive” throughout. Moreover, the molecule was called inactive in [6] and in assay [7].
For `OC[C@H]1O[C@@H](n2cnc3c(NC4CCCCC4)ncnc32)[C@H](O)[C@@H]1O`, the Potency result in assay [8], in [9], in assay [2], in [3], in assay [4] and in assay [5] was “inactive” each time. The outcome in assay [6] and in assay [7] was inactive.
Take `CC1(C)CCC=[N+]1[O-]`: the Potency result in assay [8], in assay [9], in assay [2], in assay [3], in assay [4] and in [5] was “inactive” throughout. Also, in [10], the Potency entry is “inactive”. Further, the molecule was called inactive in assay [6] and in assay [7].
For the molecule `OCC1O[C@H](O)C(Cl)C(O)C1O` (some centres undefined), the Potency result in assay [8], in assay [9], in assay [2], in assay [3], in [4] and in [10] was “inactive” throughout. In addition, the result in [6] and in [7] was inactive.
For `COC(=O)c1c(C)[nH]c(C)c1C(=O)c1ccccc1Cc1ccccc1`, the Potency was 11.7 µM (active) in [8]; 9.28 µM (active) in [9]; 39.8 µM (active) and inactive in assay [5]; 44.7 µM (active) in assay [10]. Moreover, the Potency entry in assay [2], in [3] and in assay [4] was “inactive” throughout. In addition, the result in [6] and in [7] was inactive.
As for `NCCCCCCCCCCN`, the Potency entry in assay [8], in assay [9], in assay [2], in [3], in assay [4] and in assay [5] was “inactive” each time. Besides, the Potency result in [10] is “inactive”. For the same molecule, the molecule was classed as inactive in [6] and in assay [7].
Turning to `C=CC(N)CCC(=O)O` (centres undefined), the Potency result in assay [8], in assay [9], in [2], in [3], in [4] and in assay [5] was “inactive” in each case. Besides, the result in assay [6] and in assay [7] was inactive.
As to `Cc1ccccc1CNc1ncnc2c1ncn2C1OC(CO)C(O)C1O` (centres undefined), the Potency entry in assay [8], in assay [9], in assay [2], in assay [3], in assay [4] and in [5] was “inactive” throughout. Further, in assay [10], the Potency entry is “inactive”. The molecule was classed as inactive in assay [6] and in assay [7].
Regarding `COc1cc(OC)c(/C=C2/C(=O)Nc3ccccc32)c(OC)c1`, the Potency entry in [8], in assay [9], in [2], in assay [3] and in [4] was “inactive” in each case. In addition, the result in assay [6] and in assay [7] was inactive.
For `NC(CCCP(=O)(O)O)C(=O)O` (centres undefined), the Potency entry in assay [8], in assay [9], in [2], in assay [3], in assay [4] and in [5] was “inactive” each time. For the same molecule, the molecule was classed as inactive in [6] and in assay [7].
As to `O=C(O)CCCC[C@@H]1CCSS1`, the Potency entry in assay [8], in [9], in assay [2], in assay [3], in [4] and in [5] was “inactive” throughout. In addition, in assay [10], the Potency entry was “inactive”. Besides, the molecule was called inactive in assay [6] and in [7].
Turning to `Fc1ccc(C(OCCCc2cnc[nH]2)c2ccc(F)cc2)cc1`, the Potency in assay [8] was 2.62 µM (active); in [9], 6.57 µM (active); in assay [5], 50.1 µM (active); in [10] it was 39.8 µM (active). In addition, the Potency result in assay [2], in assay [3] and in assay [4] was “inactive” each time. For the same molecule, the molecule was called inactive in assay [6] and in [7].
Turning to `COc1cc2c(CCNC(C)=O)c[nH]c2cc1Cl`, the Potency result in assay [8], in assay [9], in [2], in [3], in assay [5] and in assay [10] was “inactive” throughout. The call in [6] and in assay [7] was inactive.
For `N#C/C(=C\c1c[nH]c2ccccc12)C(=O)c1ccc(O)c(O)c1`, the Potency entry in [8], in assay [9], in assay [2] and in assay [3] was “inactive” each time. The Potency in assay [4] was 4.23 µM (active); in [5], 3.98 µM (active) and 8.44 µM (active); in assay [10], 3.55 µM (active). Besides, the molecule was classed as inactive in assay [6] and in [7].
As for `O=C(O)CC[C@@H](C(=O)O)N1C(=O)c2ccccc2C1=O`, the Potency result in assay [8], in [9], in [2], in [3], in assay [4] and in [5] was “inactive” throughout. Moreover, the outcome in assay [6] and in assay [7] was inactive.
Turning to `CC12C(=O)OC(=O)C1(C)C1CCC2O1` (centres undefined), the figures for the Potency in [8] and in [9] were 3.29 µM (active) and 4.15 µM (active), respectively. Besides, the Potency entry in assay [2], in assay [3], in assay [5] and in assay [10] was “inactive” throughout. The molecule was classed as inactive in [6] and in assay [7].
In the case of `NCCNC(=O)c1ncsc1-c1cccc(F)c1`, the Potency result in assay [8], in [9], in assay [2], in assay [3], in assay [4] and in assay [5] was “inactive” each time. The Potency result in [10] is “inactive”. Also, the outcome in assay [6] and in [7] was inactive.
Consider `CCCCCCCCCCCCCCCC(=O)NCC(COP(=O)([O-])OCC[N+](C)(C)C)OCC` (centres undefined), for which the Potency entry in assay [8], in [9], in [2], in assay [3] and in assay [4] was “inactive” each time. Besides, the molecule was called inactive in [6].
With `O=C(c1cc(O)c(O)c([N+](=O)[O-])c1)c1ccccc1F`, the Potency result in [8], in [9], in assay [2] and in [3] was “inactive” throughout. Further, the Potency in assay [4] is 21.2 µM (active). In addition, the call in assay [6] and in assay [7] was inactive.
`NC[C@@H]1O[C@H](C23CC4CC(CC(C4)C2)C3)Cc2c1ccc(O)c2O`: the Potency is 3.29 µM (active) in assay [8]; 3.7 µM (active) in [9]; 20 µM (active) and inactive in [5]. Moreover, the Potency result in assay [2], in assay [3] and in [4] was “inactive” each time. The result in [6] was inactive.
With `CC[C@@H](C)[C@H]1O[C@]2(CC[C@@H]1C)C[C@@H]1C[C@@H](C/C=C(\C)[C@@H](O[C@H]3C[C@H](OC)[C@@H](O[C@H]4C[C@H](OC)[C@@H](O)[C@H](C)O4)[C@H](C)O3)[C@@H](C)/C=C/C=C3\CO[C@@H]4[C@H](O)C(C)=C[C@@H](C(=O)O1)[C@]34O)O2`, the Potency was 0.117 µM (active) in [8] and 1.65 µM (active) in assay [9].
